The panel holds about 83,000 compounds, 20% with a hit somewhere; the sample as a whole holds those more often.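 Compound tested at a single concentration for 48 hours in 96-well plates; a percent growth value below 10 was scored as active.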 Values without a mark were called inactive. Calls of active or inactive are those of the source.
Columns and labels:
Experiment in all cases: NCI-60 one-dose screen, 48 h (100 = growth as untreated, 0 = no growth, -100 = all killed)
Details in all cases: 10 µM unless noted
[1] = system: NCI-H23 lung
[2] = system: NCI-H226 lung
[3] = system: NCI-H322M lung
[4] = system: HOP-62 NSCLC
[5] = system: NCI-H460 lung
[6] = system: HOP-92 NSCLC
[7] = system: NCI-H522 lung
[8] = system: A549/ATCC NSCLC
[9] = system: 786-0 renal
[10] = system: COLO 205 colon
[11] = system: DU-145 prostate
[12] = system: K-562 leukemia
[13] = system: MALME-3M melanoma
[14] = system: MDA-MB-231 breast
[15] = system: RXF 393 renal
[16] = system: SF-268 CNS
[17] = system: SF-295 CNS
[18] = system: SF-539 CNS
[19] = system: UACC-257 melanoma
[20] = system: M14 melanoma

SMILES | growth [1] | growth [2] | growth [3] | growth [4] | growth [5] | growth [6] | growth [7] | growth [8] | growth [9] | growth [10] | growth [11] | growth [12] | growth [13] | growth [14] | growth [15] | growth [16] | growth [17] | growth [18] | growth [19] | growth [20]
Oc1c(Cl)cc(Cl)c2ccc(Cn3cc(-c4ccc(C(F)(F)F)cc4)nn3)nc12 | 83% | 84.2% | 96% | 99.5% | 98.8% | 40.5% | -30.1% (active) | 96.1% | 95.1% | 83% | 48.9% | 4.56% (active) | 45.5% | 86.7% | 5.98% (active) | 83.9% | 104% | 69.4% | 58.1% | 55.5%
N#Cc1cccc(NC(=O)c2oc3ccccc3c2-c2cnn(-c3ccccc3)c2)c1 | 83.7% [50 µM] | 72.5% [50 µM] | 74.1% [50 µM] | 92.6% [50 µM] | 84.3% [50 µM] | -23.3% [50 µM] (active) | 59% [50 µM] | 81.4% [50 µM] | 85.7% [50 µM] | 91.8% [50 µM] | 105% [50 µM] | 4.93% [50 µM] (active) | 101% [50 µM] | 82.7% [50 µM] | 75.7% [50 µM] | 92.4% [50 µM] | 74% [50 µM] | 81.5% [50 µM] | 94.7% [50 µM] | 84% [50 µM]
O=C(CSc1nc(-c2ccccc2)[nH]c1S(=O)(=O)c1ccccc1)NC1CC1 | 56.6% | 85.8% | 105% | 21.2% | 102% | 89.6% | 76.2% | 42.1% | 94.5% | -30.9% (active) | 112% | 87.4% | 103% | 90.1% | 4.36% (active) | 102% | 36.3% | 103% | 87.4% | 96.4%
Cc1cc(=O)[nH]c2c(C#N)cnn12 | 102% | 96.4% | 101% | 105% | 104% | 109% | 89.1% | 97.5% | 105% | 114% | 104% | 103% | 98.9% | 104% | 110% | 99.9% | 101% | 101% | 96.7% | 105%
COC(=O)c1c2c(c[n+]([O-])c1C)C(=O)C(NCc1ccccc1)=CC2=O | -34.1% (active) | -9.27% (active) | -8.65% (active) | 4.14% (active) | -30.3% (active) | -29.7% (active) | -30.5% (active) | -19.8% (active) | 10.5% | -52.5% (active) | -87.1% (active) | 1.41% (active) | -93.4% (active) | -3.95% (active) | -26% (active) | -13.9% (active) | -45.3% (active) | -71.7% (active) | -81.5% (active) | -77.8% (active)
COc1ccc(-c2nnc3n(C)c(=O)c4ccccc4n23)cc1N | 46.6% | 70.1% | 39.5% | 23.3% | 13.6% | 49.9% | 18.8% | 28.6% | 23% | -22.2% (active) | 33.3% | 12.1% | 51.9% | 41% | -10.5% (active) | 55.8% | 10.7% | -5.87% (active) | 49.8% | 13.6%
COc1ccc(C(=S)N2CCN(c3ccccc3Cl)CC2)cc1OC | 117% | 98.1% | 86.6% | 90.9% | 115% | 86% | 85.8% | 115% | 97.5% | 99.5% | 111% | 106% | 90.8% | 102% | 111% | 99.4% | 91.7% | 99.4% | 104% | 92.8%
CCOC(=O)CNP(=O)(OC[C@@H](Cc1ccccc1)NC(=O)c1cc2ccccc2s1)Oc1ccccc1 (stereo not given in full) | 81.1% | 93.2% | 93.3% | 85.3% | 72.7% | 69.3% | 71.7% | 64.8% | 89.7% | 87.2% | 88.8% | 19.4% | 69.3% | 77% | 84.4% | 85.6% | 88.5% | 78.9% | 81.2% | 59.6%
CC1(C)CC[C@]2(C(=O)O)CC[C@]3(C)C(=CC[C@@H]4[C@@]5(C)C/C(=C/O)C(=O)C(C)(C)[C@@H]5CC[C@]43C)[C@@H]2C1 | 22.2% | 96.2% | 62.2% | 73.1% | 83.6% | 89% | 25.2% | 89.4% | 84.3% | 74.9% | 85.2% | 32.2% | 89.9% | 111% | 93.7% | 57.2% | 79.9% | 29.2% | 91.6% | 79.1%
COC(=O)/C=C1/SC(=Nc2ccc(C)cc2)N(CCc2c[nH]c3ccc(O)cc23)C1=O | 72.7% | 83.1% | 97.7% | 55.6% | 52.2% | 53.7% | 42.5% | 84% | 57.2% | 108% | 26.9% | 11.8% | 77.4% | 59.3% | 47.7% | 56.3% | 76.8% | 42.9% | 50.2% | 34.1%
N#C/C(=C/c1ccc([N+](=O)[O-])cc1)n1nnc2cc(F)c(F)cc21 | 93.8% | 102% | 98.4% | 96.6% | 33.1% | 99.6% | 62.6% | 87.6% | 42.1% | 77.4% | 54.2% | 13.9% | 74.8% | 84.7% | 83.3% | 90.5% | 91.4% | 20.7% | 65.5% | 70.1%
CN(C)c1ccc(Nc2cc(-c3cccc(OC(F)(F)F)c3)nc3ccc(N4CCCC4)cc23)cc1 | 27.2% | 103% | 46.3% | 61.3% | -70.9% (active) | 85.3% | 87.7% | -32.8% (active) | 2.11% (active) | 70.6% | 50.3% | -20.9% (active) | -90.4% (active) | 12.3% | 88.8% | -13.4% (active) | 108% | 91.6% | 14.1% | -76.3% (active)
Fc1ccc(Nc2nc3nonc3nc2Nc2ccc(I)cc2)cc1 | -19.5% (active) | -17.5% (active) | 1.66% (active) | -23.7% (active) | 2.95% (active) | -25.9% (active) | -20.2% (active) | 2.73% (active) | -11.1% (active) | -64.4% (active) | 23% | 6.8% (active) | -25.6% (active) | -23.5% (active) | -10.2% (active) | 22% | -43.6% (active) | 7.05% (active) | -24.5% (active) | -3.95% (active)
CC(C)(C)c1cc(-c2nc3ccc(N4CCN(S(C)(=O)=O)CC4)cc3[nH]2)cc(C(C)(C)C)c1O | 96.2% | 91.9% | 100% | 76.7% | 90.6% | 85.6% | 78.1% | 83.4% | 101% | 101% | 99.1% | 78.4% | 82.4% | 104% | 92.6% | 93.1% | 91.1% | 86.5% | 98.9% | 98.3%
